{"source": "paper PMC11006913", "test_in_all_cases": "PBM; 200 nM protein, PBS", "conditions_in_all_cases": "dsDNA, one strand shown", "key": {"SHOX [1]": {"target": "SHOX (Homo sapiens, UniProt O15266 103-189)", "sequence (O15266 103-189)": "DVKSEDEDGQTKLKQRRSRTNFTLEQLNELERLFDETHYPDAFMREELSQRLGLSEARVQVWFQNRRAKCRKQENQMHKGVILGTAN"}, "PAX4 [2]": {"target": "T1, PAX4 (Homo sapiens, UniProt O43316 9-242, R200K)", "T1 sequence": "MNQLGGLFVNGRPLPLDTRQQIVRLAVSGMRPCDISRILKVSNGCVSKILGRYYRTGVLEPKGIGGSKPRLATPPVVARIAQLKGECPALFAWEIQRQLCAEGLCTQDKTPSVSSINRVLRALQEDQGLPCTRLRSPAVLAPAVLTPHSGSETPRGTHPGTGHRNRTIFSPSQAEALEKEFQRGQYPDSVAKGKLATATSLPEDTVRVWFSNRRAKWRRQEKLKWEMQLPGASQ"}, "PAX4 [3]": {"target": "T2, PAX4 (Homo sapiens, UniProt O43316 9-242)", "T2 sequence": "T1 sequence with K192R"}, "PAX4 [4]": {"target": "T3, PAX4 (Homo sapiens, UniProt O43316 9-242, R200Q)", "T3 sequence": "T1 sequence with K192Q"}, "SHOX [5]": {"target": "SHOX (Homo sapiens, UniProt O15266 103-189, R173C)", "sequence (O15266 103-189 R173C)": "as the sequence (O15266 103-189) above, with R71C counted along it"}, "PAX4 [6]": {"target": "T4, PAX4 (Homo sapiens, UniProt O43316 9-242, F177V)", "T4 sequence": "T1 sequence with F169V, K192R"}, "PAX4 [7]": {"target": "T5, PAX4 (Homo sapiens, UniProt O43316 9-242, F177Y)", "T5 sequence": "T1 sequence with F169Y, K192R"}, "HESX1 [8]": {"target": "HESX1 (Homo sapiens, UniProt Q9UBX0 95-180, R109Q)", "sequence (Q9UBX0 95-180 R109Q)": "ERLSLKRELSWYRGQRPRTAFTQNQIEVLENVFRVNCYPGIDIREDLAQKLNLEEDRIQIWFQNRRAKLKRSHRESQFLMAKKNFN"}, "HESX1 [9]": {"target": "HESX1 (Homo sapiens, UniProt Q9UBX0 95-180, F115L)", "sequence (Q9UBX0 95-180 F115L)": "as the sequence (Q9UBX0 95-180 R109Q) above, with Q15R, F21L counted along it"}, "PAX4 [10]": {"target": "T6, PAX4 (Homo sapiens, UniProt O43316 9-242, R227W)", "T6 sequence": "T1 sequence with K192R, R219W"}, "HOXA2 [11]": {"target": "HOXA2 (Homo sapiens, UniProt O43364 129-215, R185T)", "sequence (O43364 129-215 R185T)": "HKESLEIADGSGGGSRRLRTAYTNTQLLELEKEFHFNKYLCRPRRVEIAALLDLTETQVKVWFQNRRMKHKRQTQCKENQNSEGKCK"}, "HOXA2 [12]": {"target": "HOXA2 (Homo sapiens, UniProt O43364 129-215, R185K)", "sequence (O43364 129-215 R185K)": "as the sequence (O43364 129-215 R185T) above, with T57K counted along it"}, "HOXA2 [13]": {"target": "HOXA2 (Homo sapiens, UniProt O43364 129-215, Y150S)", "sequence (O43364 129-215 Y150S)": "as the sequence (O43364 129-215 R185T) above, with Y22S, T57R counted along it"}, "HOXA2 [14]": {"target": "HOXA2 (Homo sapiens, UniProt O43364 129-215)", "sequence (O43364 129-215)": "as the sequence (O43364 129-215 R185T) above, with T57R counted along it"}, "HOXC10 [15]": {"target": "HOXC10 (Homo sapiens, UniProt Q9NYD6 254-340)", "sequence (Q9NYD6 254-340)": "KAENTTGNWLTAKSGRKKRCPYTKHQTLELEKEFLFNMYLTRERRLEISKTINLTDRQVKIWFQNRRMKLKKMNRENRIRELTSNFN"}, "HOXD13 [16]": {"target": "HOXD13 (Homo sapiens, UniProt P35453 263-343, T313R)", "sequence (P35453 263-343 T313R)": "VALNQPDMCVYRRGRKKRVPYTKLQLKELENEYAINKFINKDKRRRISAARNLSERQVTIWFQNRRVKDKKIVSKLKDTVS"}, "HOXD13 [17]": {"target": "HOXD13 (Homo sapiens, UniProt P35453 263-343)", "sequence (P35453 263-343)": "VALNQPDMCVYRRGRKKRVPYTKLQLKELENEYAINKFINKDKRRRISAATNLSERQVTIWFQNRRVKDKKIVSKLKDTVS"}, "HOXC10 [18]": {"target": "HOXC10 (Homo sapiens, UniProt Q9NYD6 254-340, K271E)", "sequence (Q9NYD6 254-340 K271E)": "as the sequence (Q9NYD6 254-340) above, with K18E counted along it"}, "HOXD13 [19]": {"target": "HOXD13 (Homo sapiens, UniProt P35453 263-343, T313A)", "sequence (P35453 263-343 T313A)": "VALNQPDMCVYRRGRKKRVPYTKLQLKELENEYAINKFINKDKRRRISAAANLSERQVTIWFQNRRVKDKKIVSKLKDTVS"}, "PITX2": {"target": "PITX2 (Homo sapiens, UniProt Q99697 72-157)"}, "MSX2 [20]": {"target": "MSX2 (Homo sapiens, UniProt P35548 130-214, R199I)", "sequence (P35548 130-214 R199I)": "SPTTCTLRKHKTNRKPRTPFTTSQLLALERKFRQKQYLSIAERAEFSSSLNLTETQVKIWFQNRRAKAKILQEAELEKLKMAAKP"}, "ALX1 [21]": {"target": "ALX1 (Homo sapiens, UniProt Q15699 118-204, L144V)", "sequence (Q15699 118-204 L144V)": "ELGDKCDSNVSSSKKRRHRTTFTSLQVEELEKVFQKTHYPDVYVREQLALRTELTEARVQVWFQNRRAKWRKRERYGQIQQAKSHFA"}, "ALX1 [22]": {"target": "ALX1 (Homo sapiens, UniProt Q15699 118-204, L144R)", "sequence (Q15699 118-204 L144R)": "as the sequence (Q15699 118-204 L144V) above, with V27R counted along it"}, "MSX2 [23]": {"target": "MSX2 (Homo sapiens, UniProt P35548 130-214)", "sequence (P35548 130-214)": "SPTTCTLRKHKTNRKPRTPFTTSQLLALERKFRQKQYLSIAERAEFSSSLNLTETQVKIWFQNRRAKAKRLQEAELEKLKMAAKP"}, "MSX2 [24]": {"target": "MSX2 (Homo sapiens, UniProt P35548 130-214, F161Y)", "sequence (P35548 130-214 F161Y)": "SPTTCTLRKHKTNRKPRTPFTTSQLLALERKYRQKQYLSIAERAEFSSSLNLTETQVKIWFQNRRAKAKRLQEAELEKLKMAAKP"}, "ALX1 [25]": {"target": "ALX1 (Homo sapiens, UniProt Q15699 118-204)", "sequence (Q15699 118-204)": "as the sequence (Q15699 118-204 L144V) above, with V27L counted along it"}}, "note": "Changes are numbered by the printed parent chain.", "data": [{"sequence": "AATTAGAC", "values": [{"measurement": "binding signal", "setting": "SHOX [1]", "value": "11.4 upbm affinity estimate (log intensity, higher = more binding, comparable within an allelic series)"}, {"measurement": "binding signal", "setting": "PAX4 [2]", "value": "11.7 upbm affinity estimate (log intensity, higher = more binding, comparable within an allelic series)"}, {"measurement": "binding signal", "setting": "PAX4 [3]", "value": "12.2 upbm affinity estimate (log intensity, higher = more binding, comparable within an allelic series)"}, {"measurement": "binding signal", "setting": "PAX4 [4]", "value": "12 upbm affinity estimate (log intensity, higher = more binding, comparable within an allelic series)"}, {"measurement": "binding signal", "setting": "SHOX [5]", "value": "9.23 upbm affinity estimate (log intensity, higher = more binding, comparable within an allelic series)"}, {"measurement": "binding signal", "setting": "PAX4 [6]", "value": "10.6 upbm affinity estimate (log intensity, higher = more binding, comparable within an allelic series)"}, {"measurement": "binding signal", "setting": "PAX4 [7]", "value": "11 upbm affinity estimate (log intensity, higher = more binding, comparable within an allelic series)"}, {"measurement": "binding signal", "setting": "HESX1 [8]", "value": "8.68 upbm affinity estimate (log intensity, higher = more binding, comparable within an allelic series)"}, {"measurement": "binding signal", "setting": "HESX1 [9]", "value": "7.81 upbm affinity estimate (log intensity, higher = more binding, comparable within an allelic series)"}, {"measurement": "binding signal", "setting": "PAX4 [10]", "value": "11 upbm affinity estimate (log intensity, higher = more binding, comparable within an allelic series)"}]}, {"sequence": "CGCCCGAC", "values": [{"measurement": "binding signal", "setting": "SHOX [1]", "value": "7.09 upbm affinity estimate (log intensity, higher = more binding, comparable within an allelic series)"}, {"measurement": "binding signal", "setting": "HOXA2 [11]", "value": "7.5 upbm affinity estimate (log intensity, higher = more binding, comparable within an allelic series)"}, {"measurement": "binding signal", "setting": "SHOX [5]", "value": "7.2 upbm affinity estimate (log intensity, higher = more binding, comparable within an allelic series)"}, {"measurement": "binding signal", "setting": "HOXA2 [12]", "value": "10.3 upbm affinity estimate (log intensity, higher = more binding, comparable within an allelic series)"}, {"measurement": "binding signal", "setting": "HOXA2 [13]", "value": "10.6 upbm affinity estimate (log intensity, higher = more binding, comparable within an allelic series)"}, {"measurement": "binding signal", "setting": "HOXA2 [14]", "value": "7.16 upbm affinity estimate (log intensity, higher = more binding, comparable within an allelic series)"}]}, {"sequence": "CCCTTCGA", "values": [{"measurement": "binding signal", "setting": "SHOX [1]", "value": "6.95 upbm affinity estimate (log intensity, higher = more binding, comparable within an allelic series)"}, {"measurement": "binding signal", "setting": "HOXC10 [15]", "value": "10 upbm affinity estimate (log intensity, higher = more binding, comparable within an allelic series)"}, {"measurement": "binding signal", "setting": "HOXD13 [16]", "value": "9.49 upbm affinity estimate (log intensity, higher = more binding, comparable within an allelic series)"}, {"measurement": "binding signal", "setting": "SHOX [5]", "value": "7.13 upbm affinity estimate (log intensity, higher = more binding, comparable within an allelic series)"}, {"measurement": "binding signal", "setting": "HOXD13 [17]", "value": "9.43 upbm affinity estimate (log intensity, higher = more binding, comparable within an allelic series)"}, {"measurement": "binding signal", "setting": "HOXC10 [18]", "value": "10.1 upbm affinity estimate (log intensity, higher = more binding, comparable within an allelic series)"}, {"measurement": "binding signal", "setting": "HOXD13 [19]", "value": "9.48 upbm affinity estimate (log intensity, higher = more binding, comparable within an allelic series)"}]}, {"sequence": "CAGCGCAG", "values": [{"measurement": "binding signal", "setting": "SHOX [1]", "value": "7.11 upbm affinity estimate (log intensity, higher = more binding, comparable within an allelic series)"}, {"measurement": "binding signal", "setting": "PAX4 [2]", "value": "9.32 upbm affinity estimate (log intensity, higher = more binding, comparable within an allelic series)"}, {"measurement": "binding signal", "setting": "PAX4 [3]", "value": "9.29 upbm affinity estimate (log intensity, higher = more binding, comparable within an allelic series)"}, {"measurement": "binding signal", "setting": "PAX4 [4]", "value": "9.39 upbm affinity estimate (log intensity, higher = more binding, comparable within an allelic series)"}, {"measurement": "binding signal", "setting": "PITX2", "value": "8.17 upbm affinity estimate (log intensity, higher = more binding, comparable within an allelic series)"}, {"measurement": "binding signal", "setting": "SHOX [5]", "value": "7.22 upbm affinity estimate (log intensity, higher = more binding, comparable within an allelic series)"}, {"measurement": "binding signal", "setting": "PAX4 [6]", "value": "9.38 upbm affinity estimate (log intensity, higher = more binding, comparable within an allelic series)"}, {"measurement": "binding signal", "setting": "PAX4 [7]", "value": "9.36 upbm affinity estimate (log intensity, higher = more binding, comparable within an allelic series)"}, {"measurement": "binding signal", "setting": "PAX4 [10]", "value": "9.48 upbm affinity estimate (log intensity, higher = more binding, comparable within an allelic series)"}]}, {"sequence": "CGGACAGC", "values": [{"measurement": "binding signal", "setting": "SHOX [1]", "value": "7.13 upbm affinity estimate (log intensity, higher = more binding, comparable within an allelic series)"}, {"measurement": "binding signal", "setting": "PAX4 [2]", "value": "9.47 upbm affinity estimate (log intensity, higher = more binding, comparable within an allelic series)"}, {"measurement": "binding signal", "setting": "PAX4 [3]", "value": "9.43 upbm affinity estimate (log intensity, higher = more binding, comparable within an allelic series)"}, {"measurement": "binding signal", "setting": "MSX2 [20]", "value": "9.52 upbm affinity estimate (log intensity, higher = more binding, comparable within an allelic series)"}, {"measurement": "binding signal", "setting": "ALX1 [21]", "value": "6.29 upbm affinity estimate (log intensity, higher = more binding, comparable within an allelic series)"}, {"measurement": "binding signal", "setting": "PAX4 [4]", "value": "9.47 upbm affinity estimate (log intensity, higher = more binding, comparable within an allelic series)"}, {"measurement": "binding signal", "setting": "SHOX [5]", "value": "7.17 upbm affinity estimate (log intensity, higher = more binding, comparable within an allelic series)"}, {"measurement": "binding signal", "setting": "ALX1 [22]", "value": "6.43 upbm affinity estimate (log intensity, higher = more binding, comparable within an allelic series)"}, {"measurement": "binding signal", "setting": "PAX4 [6]", "value": "9.4 upbm affinity estimate (log intensity, higher = more binding, comparable within an allelic series)"}, {"measurement": "binding signal", "setting": "MSX2 [23]", "value": "9.55 upbm affinity estimate (log intensity, higher = more binding, comparable within an allelic series)"}, {"measurement": "binding signal", "setting": "PAX4 [7]", "value": "9.46 upbm affinity estimate (log intensity, higher = more binding, comparable within an allelic series)"}, {"measurement": "binding signal", "setting": "MSX2 [24]", "value": "9.53 upbm affinity estimate (log intensity, higher = more binding, comparable within an allelic series)"}, {"measurement": "binding signal", "setting": "PAX4 [10]", "value": "9.46 upbm affinity estimate (log intensity, higher = more binding, comparable within an allelic series)"}, {"measurement": "binding signal", "setting": "ALX1 [25]", "value": "6.5 upbm affinity estimate (log intensity, higher = more binding, comparable within an allelic series)"}]}]}
